From PubChem BioAssay AID2717 (Broad Institute, 2010)
Hit rate of the full screen: of about 300,000 compounds, about 3,200 (1.1%) were called active. This is one part of a sample in which actives are shown more often than they occur. No stated cut-off is given here; in the data, active means inhibition above about 75%; inconclusive means no clear call, values can overlap the other calls; inactive means below that; tested in HMLE shEcad cells.

Assay: growth suppression of cancer stem-like cells – cell-based, luminescence, primary screen (AID 2717)
Conditions: cancer stem cell-like cells viability, at 7.5 µM, active compounds read high

Compound | inhibition
C[C@@H](CN1CCC[C@H]1CN1C(N)=NC[C@@H]1Cc1ccccc1)N1C[C@@H](Cc2ccccc2)N(CCCC2CCCC2)C1=N | 1.15% (inactive)
Cc1cc(C)c(NC(=O)C[N+](C)(C)CC(O)COc2cccc3ccccc23)c(C)c1 (stereo not drawn) | -3.82% (inactive)
O=C(COC(=O)c1ccc2c(c1)OCCO2)NCc1ccccc1Cl | -17.4% (inactive)
COc1ccc(Cc2nnc(N/N=C/c3ccccc3O)[nH]c2=O)cc1OC | 106% (active)
Cc1ccc(NC(=O)C2CCC(C(C)(C)C)CC2)cc1S(=O)(=O)N1CCOCC1 (stereo not drawn) | 45.1% (inactive)
Cc1ccc(NC(=S)NC(NC(=O)Cc2cccc3ccccc23)C(Cl)(Cl)Cl)cc1 (stereo not drawn) | 192% (active)
O=C(COC(=O)c1ccc([N+](=O)[O-])o1)NC12CC3CC(CC(C3)C1)C2 | -15.4% (inactive)
Cc1cccc(N2CCN(C(=O)COCc3cc(-c4ccc5c(c4)OCO5)on3)CC2)c1C | 121% (active)
Cc1ccc(C)c(NC(=S)NNC(=O)c2csc(C)c2)c1 | 3.04% (inactive)
COc1ccc(CCNc2nc3ccc(C)cc3n3cnnc23)cc1OC | -23.4% (inactive)
Cc1ccc(C2CC(=O)NC(SCC(=O)OCc3ccccc3)=C2C#N)o1 (stereo not drawn) | 61.5% (inactive)
COC(=O)c1ccc(C)c(NC(=O)Cn2c(C)csc2=O)c1 | 13.1% (inactive)
Cc1cc(C)nc(S/C=C/C(=O)c2ccccc2)n1 | 49.1% (inactive)
NS(=O)(=O)c1cccc(NC(=O)COC(=O)c2cc([N+](=O)[O-])ccc2N2CCCC2)c1 | 8.24% (inactive)
COc1ccc2c(c1)O/C(=C\c1ccccc1O)C2=O | -1.63% (inactive)
CN=C(Nc1cccc(S(=O)(=O)N2CCOCC2)c1)c1ccccc1 | -5.3% (inactive)
CCN(C[C@H]1N[C@@](CC)(C(=O)OC)[C@H]2C(=O)N(Cc3ccccc3)C(=O)[C@@H]12)S(=O)(=O)c1ccc(C(F)(F)F)cc1 | 44.8% (inactive)
COc1ccc(CCNc2nc(-c3cccc(NC(C)=O)c3)cs2)cc1OC | -2.96% (inactive)
COc1ccc(Nc2nc(-c3cccnc3)nc3ccccc23)cn1 | 2.87% (inactive)
C[C@H](NS(=O)(=O)c1ccc(Cl)cc1)C(=O)OCC(=O)N1CCOCC1 | 17.5% (inactive)
Cc1ccc(Br)c(NS(=O)(=O)c2cccc(C(=O)N3CCNC(=O)C3)c2)c1 | -15.2% (inactive)

Compound | inhibition
CN(C)c1ccc(/C=C/C(=O)c2ccc(O)cc2)cc1[N+](=O)[O-] | 26.4% (inactive)
CC1Cc2ccccc2N1S(=O)(=O)c1cccc(C(=O)OCC(=O)N2CCOCC2)c1 (stereo not drawn) | -6.52% (inactive)
Cc1cc(C)c[n+](-c2nc3ccccc3nc2[N-]S(=O)(=O)c2cccs2)c1 | -12.3% (inactive)
O=c1c(-c2cccc(Cl)c2)c[nH]n1-c1ccccc1 | 6.17% (inactive)
COc1ccc(-c2cc(C(F)(F)F)nc(S(C)(=O)=O)n2)cc1OC | 94.1% (active)
C/C(=N\NC(=S)NCc1ccccc1)c1ccc(Cl)cc1 | 41.6% (inactive)
COc1ccc(-c2nc3cnccn3c2NC2CCCCC2)cc1-c1cccc(Cl)c1 | 105% (active)
Cc1ccc(NNC(=O)c2cccs2)cc1Cl | 90.5% (active)
Cc1csc(NC(=O)NC2(C(F)(F)F)Oc3ccccc3O2)n1 | 36.6% (inactive)
CSc1nnc(NC(=O)c2nc(S(=O)(=O)Cc3ccc(C)cc3)ncc2Cl)s1 | 104% (active)
N#Cc1c(NC(=O)CCCN2C(=O)c3ccccc3C2=O)oc(-c2ccccc2)c1-c1ccccc1 | -2.49% (inactive)
O=C(CCCOc1ccccc1)NNC(=O)c1ccc(Cl)cc1 | -7.46% (inactive)
CCN1CCN(CCNC(=O)c2ccc(/C=C3/Sc4ccccc4N(Cc4cccc(C)c4)C3=O)cc2)CC1 | 102% (active)
COc1cc([N+](=O)[O-])ccc1NC(=O)COC(=O)CCOc1ccc(C)cc1 | 18.1% (inactive)
Cc1cc(C)c(CN2CCN(C(=O)Cn3ccc(NC(=O)OCc4ccccc4)nc3=O)CC2)c(C)c1 | -17.4% (inactive)
CCCCN(CCCC)CCC(O)c1cc2c(Cl)cc(Cl)cc2c2cc(C(F)(F)F)ccc12 (stereo not drawn) | 95.2% (active)
COc1ccc(-c2csc(-c3cccs3)n2)cc1OC | 11.3% (inactive)
COc1cc(/C=N/O)cc(Br)c1OCc1cccc(Cl)c1 | 80.5% (active)
Cc1nn(C)c(C)c1NS(=O)(=O)c1ccc(OC(F)(F)F)cc1 | 1.58% (inactive)
COc1cc2c(cc1O)[C@H](Cc1ccc(Oc3cc(C[C@@H]4NCCc5cc(OC)c(O)cc54)ccc3O)cc1)NCC2 | 9.97% (inactive)
CCOC(=O)c1c(-c2ccccc2)oc2ccc(OCC(N)=O)cc12 | -4.93% (inactive)

Compound | inhibition
O=C(Cn1cnc2ccccc2c1=O)NNC(=O)c1ccccc1F | -14% (inactive)
COc1ccc([C@H]2CC(=O)C=C(c3ccc(CO)cc3)C2)cc1 | -11% (inactive)
CCC1CCCCN1C(=S)NC(=O)c1ccco1 (stereo not drawn) | 7.21% (inactive)
CCCCNc1c(-c2cccc(Sc3ccc(OC)cc3)c2)nc2ccccn12 | 78% (active)
CCCCn1c(CCCNC(=O)CC)nc2ccccc21 | -2.03% (inactive)
CC(CNC(=O)Cn1cnc2c(OCc3ccccc3)ncnc21)c1ccccc1 (stereo not drawn) | -8.55% (inactive)
CC(C)CC(=O)N1CCN(Cc2cccc(Cl)c2)CC1 | -2.32% (inactive)
COc1ccc(NS(=O)(=O)c2cc(NC(=O)c3ccc(S(=O)(=O)N(C)C)cc3)ccc2N2CCOCC2)cc1 | -5.14% (inactive)
CC(=O)Nc1ccc(SC[C@H](Cc2ccccc2)N2CC[C@@H](C)CCC2=O)cc1 | 1.36% (inactive)
NS(=O)(=O)c1ccc(NC(=O)COC(=O)c2c3c(nc4ccccc24)/C(=C\c2ccc4c(c2)OCO4)CCC3)cc1 | 93.4% (active)
Oc1ccc(CN2CCN(c3ncccn3)CC2)cc1 | -8.35% (inactive)
O=C(NC(Nc1nc2ccc([N+](=O)[O-])cc2s1)(C(F)(F)F)C(F)(F)F)c1ccccc1 | 98.4% (active)
CCN(CC)C(=O)c1nc[nH]c1C(=O)N(C)Cc1ccccc1 | -14.8% (inactive)
O=C1NC(c2cccc(Cl)c2)Nc2ccccc21 (stereo not drawn) | 23% (inactive)
COc1cc(OC)cc(C(=O)NNC(=O)Cc2cccs2)c1 | -7.32% (inactive)
Cc1ccc(C2(C)NC(=O)N(CC(=O)N3CC(=O)Nc4ccccc43)C2=O)cc1 (stereo not drawn) | -12.5% (inactive)
C/C=C/c1ccc(OCC(=O)NNC(=O)CN(C)S(=O)(=O)c2ccc(C)cc2)c(OC)c1 | -2.93% (inactive)
COc1ccc(-c2cc(C(F)(F)F)nc(NCc3cccnc3)n2)cc1 | 32.4% (inactive)
CCOc1ccc(NC(=O)CN(C)C(=O)Cc2sc(C)nc2-c2ccc(F)cc2)cc1OCC | -4.92% (inactive)
O=C1N[C@H](Cc2c[nH]c3ccccc23)COC(=O)[C@H](Cc2ccc(F)cc2)C/C=C\C[C@H]1CC(=O)N(CCO)Cc1ccccc1 | 36.2% (inactive)
CCCCNc1nc2c(c(=O)n(C)c(=O)n2C)n1Cc1cccc(OC)c1 | -3.15% (inactive)
